# Results filed as inconclusive are left out. Where a call stands in place of a potency, no number is given. A number with no mark means an inactive call. Active and inactive are the calls of the source. Calls follow the shape of the dose curve; as a rule, active = well fitted curve in the direction sought with a large enough effect; inconclusive = small, poorly fitted or top-dose-only effect, or another doubt; inactive = no such curve, though single readings can be large; an effect the other way counts as inactive or inconclusive.
# How the values were obtained:
# [1] = target: Cellular tumor antigen p53 (Homo sapiens) (UniProt P04637); experiment: Primary qHTS for small molecule compounds that upregulate eGFP-tagged delta133p53alpha (in N-terminal) cells. (AID 2060322); conditions: NCI-H358 eGFP-delta133p53alpha fluorescence, 24 h; activation: hits give high values; also: nearly all actives have a fitted effect of over 75% in size; also: potency is read from the fitted curve at half-maximal effect;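 as to activation: cells pre-induced with doxycycline then dosed without doxycycline; series mostly up to about 56 µM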
# Procedure, shortened: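 NCI-H358 cells pre-induced 24 h with 10 ng/ml doxycycline for eGFP-delta133p53alpha, plated dox-free and exposed 24 h at 37C to titrated compounds. Fixed, Hoechst-stained; gated GFP peak intensity by laser scanning cytometry, normalized to DMSO (0%) and 57.5 uM 5-azacytidine (100%).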
# [2] = target: Retinaldehyde dehydrogenase 3 (Homo sapiens) (UniProt P47895); experiment: qHTS for Inhibitors of the Aldehyde Dehydrogenase Family (ALDH1A3) Validation screen (AID 2061312); also: nearly all actives have a fitted effect of over 45% in size
# [3] = target: Retinaldehyde dehydrogenase 3 (Homo sapiens) (UniProt P47895); experiment: qHTS for Inhibitors of the Aldehyde Dehydrogenase Family (ALDH1A3) Primary screen (AID 2061315); also: potency is read from the fitted curve at half-maximal effect
# Chain of Cellular tumor antigen p53 (Homo sapiens) (P04637 whole entry, looked up): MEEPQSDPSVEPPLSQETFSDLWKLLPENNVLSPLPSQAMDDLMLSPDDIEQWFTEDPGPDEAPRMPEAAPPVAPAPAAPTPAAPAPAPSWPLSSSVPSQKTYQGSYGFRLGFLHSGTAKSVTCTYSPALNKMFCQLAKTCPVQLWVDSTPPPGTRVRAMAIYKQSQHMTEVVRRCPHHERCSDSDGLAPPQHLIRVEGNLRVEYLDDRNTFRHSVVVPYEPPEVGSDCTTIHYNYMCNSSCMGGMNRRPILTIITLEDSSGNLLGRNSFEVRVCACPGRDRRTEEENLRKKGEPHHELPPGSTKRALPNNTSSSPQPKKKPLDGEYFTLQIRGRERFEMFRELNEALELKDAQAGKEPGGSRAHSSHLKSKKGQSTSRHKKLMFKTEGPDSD
SMILES,activation [1] [%],Potency [2],Potency [3],Potency [1]
COc1ccc2cc(C(C)C(=O)Oc3ccc(C(N)=S)cc3)ccc2c1 (configuration not stated),-3.34,inactive,inactive,–
O=C(Nc1cnc(Cl)nc1)c1ccc(F)c(F)c1,5.25,inactive,inactive,–
CCOc1nc2cccc(C(=O)OCc3oc(=O)oc3C)c2n1Cc1ccc(-c2ccccc2-c2noc(O)n2)cc1,0,inactive,inactive,–
CC(C)C(CO)Nc1nc(Nc2ccc(C(=O)O)c(Cl)c2)c2ncn(C(C)C)c2n1 (configuration not stated),6.21,inactive,inactive,–
Cc1cc(OCc2nc(-c3ccccc3Cl)cs2)ccc1OCC(=O)O,-1.91,inactive,inactive,–
COc1ccc(S(=O)(=O)Nc2nc(-c3cccc([N+](=O)[O-])c3)cs2)cc1OC,1.67,–,inactive,–
C=C/C=C/[C@@H]1OC[C@H](/C=C/C=C/C)[C@H]1O,-11.5,–,inactive,–
Cc1cc(NC(=O)Nc2ccc(F)c(F)c2)n(-c2ccccc2)n1,-15.8,inactive,inactive,–
CC1CC(O)/C=C/C(O)C(O)CC(=O)Cc2c(Cl)c(O)cc(O)c2C(=O)O1 (configuration not stated),4.58,–,inactive,–
CC/C=C\C/C=C\C/C=C\CCCCCCCC(=O)OCC(O)COC1OC(CO)C(O)C(O)C1O (configuration not stated),29.8,–,inactive,–
CC(=O)NC1C(OC(C)(C)C2CCC3(C)C=C(C4CCC5C4(C)CC(O)C4OC(C(C)(C)O)CCC45C)CCC3O2)OC(CO)C(O)C1O (configuration not stated),-3.05,–,inactive,–
CC(=O)OC[C@@]12C(=O)C[C@@H](C)[C@]3(C[C@@H](c4ccoc4)O[C@H]3OC(C)=O)[C@H]1CCC[C@]21CO1,11.5,–,inactive,–
Clc1ccc(Cn2c(Cc3ccccc3)nc3ccccc32)cc1,-5.25,inactive,inactive,–
COc1ccc([C@@]2(O)c3c(ccc4c3OC(C)(CCC=C(C)C)C=C4)NC(=O)[C@@H]2OC)cc1 (some centres not stated),-6.87,–,inactive,–
COC(=O)CC1OC(C)C2=C(O)c3c(O)cccc3C(=O)C23OC13 (configuration not stated),–,–,1.58 µM (active),5.88 µM (active)

# From PubChem BioAssay (NCATS)
